11 compounds from PubChem BioAssay (EPA / NIEHS) can be followed below.

Each structure is given as a SMILES string. Several values for one entry are separate records, joined by “and”; a condition that tells them apart may be missing. Identical values can stand only once. Some structures have more than one record in an assay (separate samples or runs), and their calls can disagree. Activity calls are given as the source filed them. Rule for the calls: active = hit-call score of the fitted dose curve at least 0.9, where 1 is the maximum; inactive = score below 0.9.

Read-out in this assay: Macrophage Inflammatory Protein-1 Alpha (MIP1a), CCL3 (gene 6348)
The experiment in a line: BSK_IMphg_MIP1a: BioMAP Diversity Plus: IMphg Assay for Macrophage Inflammatory Protein-1 Alpha (MIP1a) Biomarker Activity (AID 2284255). The note with it: primary human endothelial cells with macrophages. On the procedure: BSK_IMphg is a cell-based, multiplexed-readout assay that uses venular endothelial cells and macrophages, a human vascular primary cell, with measurements taken at 24 hours after chemical dosing in a microplate: 96-well plate.BSK_IMphg_MIP1a is an assay component measured in the BSK_IMphg assay. It measures MIP-1a antibody related to regulation of gene expression using ELISA technology.Data from the assay component BSK_IMphg_MIP1a was analyzed at the endpoint, BSK_IMphg_MIP1a, in the positive analysis fitting direction relative to DMSO as the negative control and baseline of activity. Using a type of binding reporter, gain or loss-of-signal activity can be used to understand protein changes. To generalize the intended target to other relatable targets, this assay endpoint is annotated to the 'cytokine' intended target family, where the subfamily is 'inflammatory factor'.
The levels of cell surface (or secreted, indicated by the prefix "s") biomarker endpoints were measured by ELISA. Overt cytotoxicity to cells in confluent adherent cultures (all systems other than the BT system) was assessed by measuring total protein levels using sulforhodamine B (SRB) staining in parallel cultures at the time of biomarker measurements, indicated as SRB endpoints. For proliferation assays for adherent cell types, individual cell types are cultured at sub-confluence and relative cell numbers quantified by SRB staining at time points optimized for each system (48 h: 3C and CASM3C systems; 72 h: BT and HDF3CGF systems; 96 h: SAg system). SRB was performed by staining cells with 0.1% SRB after fixation with 10% TCA and reading wells at 560 nm.Viability and proliferation of PBMC (T cells) was quantified by Alamar Blue reduction for the SAg and BT systems. For PBMC viability (referred to as PBMC Cytotoxicity within the assay endpoint names), cells were plated (75,000/well in a 96-well plate) and then chemical samples added for 1 h before addition of activators, SEB and TSST-1 (20 ng/mL final concentration each). Cells were incubated for 90 h. Then, Alamar Blue (20 uL/well) (Invitrogen, Cat DAL1100) was added for 6 h, and the plates were read with a fluorescence microplate reader at 546/580 nm (excitation/emission). For PBMC proliferation, cells were plated and activated as above but incubated for only 16 h prior to addition of Alamar Blue. Plates were read after 6 h.
Turning to `C=CC(=O)OCCC(F)(F)C(F)(F)C(F)(F)C(F)(F)C(F)(F)C(F)(F)C(F)(F)C(F)(F)F`, the result was inactive.

As for `O=P(O)(O)CCC(F)(F)C(F)(F)C(F)(F)C(F)(F)C(F)(F)C(F)(F)C(F)(F)C(F)(F)F`, the result was inactive.

Consider `CN(Cc1cnc2nc(N)nc(N)c2n1)c1ccc(C(=O)N[C@@H](CCC(=O)O)C(=O)O)cc1`, for which the result was inactive.

A word on the AC50: it is the concentration giving half of the maximal activity seen. With `O=C(O)CCC(F)(F)C(F)(F)C(F)(F)C(F)(F)C(F)(F)F`, the concentration at half-maximal activity (AC50) is 835 nM (active) and the result was inactive.

Regarding `O=P(O)(O)CCC(F)(F)C(F)(F)C(F)(F)C(F)(F)C(F)(F)C(F)(F)F`, the result was inactive.

As for `O=C(O)C(F)(F)OC(F)(F)C(F)(F)OC(F)(F)C(F)(F)OC(F)(F)C(F)(F)C(F)(F)C(F)(F)F`, the AC50 is 36.5 µM (active) and 38.3 µM (active).

Turning to `CN(CCO)S(=O)(=O)C(F)(F)C(F)(F)C(F)(F)C(F)(F)C(F)(F)C(F)(F)C(F)(F)C(F)(F)F`, the result was inactive.

For the compound `O=C(O)CCC(F)(F)C(F)(F)C(F)(F)C(F)(F)C(F)(F)C(F)(F)F`, the concentration at half-maximal activity (AC50) was 7.18 µM (active) and 19.2 µM (active); the outcome was inactive.

For `OCC(F)(F)C(F)(F)C(F)(F)C(F)(F)C(F)(F)C(F)(F)C(F)(F)C(F)(F)C(F)(F)C(F)(F)C(F)(F)F`, the outcome was inactive.

For the compound `O=S(=O)(O)C(F)(F)C(F)(F)C(F)(F)C(F)(F)C(F)(F)C(F)(F)C(F)(F)C(F)(F)C(F)(F)C(F)(F)F`, the result was inactive.

Regarding `O=C(CC(=O)C(F)(F)C(F)(F)C(F)(F)F)c1cccs1`, the AC50 is 52.5 µM (active) and 24.1 µM (active).
